According to PubChem BioAssay AID1159580 (chemical genetic matrix, 2015):
Several values for one entry are separate records, joined by “and”; a condition that tells them apart may be missing. Equal values may be shown once. Screen size: about 5,500 compounds; about 2,000 (36%) were called active. Not shown: some 18% with an inconclusive outcome. No stated cut-off is given here; in the data, active means normalized growth mostly below about 0.91 (no sharp cut-off); inconclusive means no clear call, values can overlap the other calls; inactive means mostly above about 0.92. The list shows a part of the results.

Test: chemical genetic growth profiling, strain panel (AID 1159580);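 further: tested at 20 µM; growth read once vehicle control cultures reached saturation at 30 °C; 1 = growth at the plate median or of vehicle wells; lower values mean less growth of the strain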
Details: growth OD

Measured: normalized growth

CCC1(c2ccc(N)cc2)CCC(=O)NC1=O (stereo not drawn)
inactive: S. cerevisiae deletion strains, locus YJR075W, strain HOC1, hits give low values 0.998 | S. cerevisiae deletion strains, locus YKL009W, strain mrt4, hits give low values 1.01 | S. cerevisiae deletion strains, locus YKL068W, hits give low values 1 | S. cerevisiae deletion strains, locus YKL085W, strain MDH1 (second series), hits give low values 1 | S. cerevisiae deletion strains, locus YKL085W, strain MDH1, hits give low values 1 | S. cerevisiae deletion strains, locus YKL160W, strain elf1, hits give low values 0.939 | S. cerevisiae deletion strains, locus YKR001C, strain vps1, hits give low values 0.995 | S. cerevisiae deletion strains, locus YKR026C, strain gcn3, hits give low values 0.961 | S. cerevisiae deletion strains, locus YKR091W, strain srl3, hits give low values 0.977 | S. cerevisiae deletion strains, locus YLL001W, strain dnm1, hits give low values 0.903 | S. cerevisiae deletion strains, locus YLL026W, hits give low values 0.956 | S. cerevisiae deletion strains, locus YLL041C, strain sdh2, hits give low values 0.968 | S. cerevisiae deletion strains, locus YLR027C, strain aat2, hits give low values 0.94 | S. cerevisiae deletion strains, locus YLR039C, strain RIC1, hits give low values 1.02 | S. cerevisiae deletion strains, locus YLR058C, strain SHM2, hits give low values 1.01 | S. cerevisiae deletion strains, locus YLR102C, strain apc9, hits give low values 0.992 | S. cerevisiae deletion strains, locus YLR113W, strain HOG1, hits give low values 1.06 | S. cerevisiae deletion strains, locus YLR221C, strain rsa3, hits give low values 0.99 | S. cerevisiae deletion strains, locus YLR258W, strain gsy2, hits give low values 0.992 | S. cerevisiae deletion strains, locus YLR262C, strain YPT6 (second series), hits give low values 0.999 | S. cerevisiae deletion strains, locus YLR262C, strain YPT6, hits give low values 1.03 | S. cerevisiae deletion strains, locus YLR268W, strain sec22, hits give low values 1.01 | S. cerevisiae deletion strains, locus YLR320W, strain mms22, hits give low values 0.978 | S. cerevisiae deletion strains, locus YLR330W, strain CHS5, hits give low values 1.01 | S. cerevisiae deletion strains, locus YLR342W, strain FKS1 (second series), hits give low values 1.02 | S. cerevisiae deletion strains, locus YLR342W, strain FKS1, hits give low values 0.926 | S. cerevisiae deletion strains, locus YLR357W, strain rsc2, hits give low values 0.917 | S. cerevisiae deletion strains, locus YLR370C, strain arc18, hits give low values 0.969 | S. cerevisiae deletion strains, locus YLR371W, strain rom2, hits give low values 0.997 | S. cerevisiae deletion strains, locus YLR384C, strain iki3, hits give low values 0.972 | S. cerevisiae deletion strains, locus YLR418C, strain cdc73, hits give low values 1 | S. cerevisiae deletion strains, locus YML016C, strain PPZ1, hits give low values 1.01 | S. cerevisiae deletion strains, locus YML032C, strain rad52, hits give low values 1 | S. cerevisiae deletion strains, locus YML120C, strain ndi1, hits give low values 0.93 | S. cerevisiae deletion strains, locus YML124C, strain tub3, hits give low values 0.985 | S. cerevisiae deletion strains, locus YMR058W, strain fet3, hits give low values 0.944 | S. cerevisiae deletion strains, locus YMR078C, strain ctf18, hits give low values 0.997 | S. cerevisiae deletion strains, locus YMR125W, strain sto1, hits give low values 0.988 | S. cerevisiae deletion strains, locus YMR129W, hits give low values 0.969 | S. cerevisiae deletion strains, locus YMR205C, strain PFK2, hits give low values 1 | S. cerevisiae deletion strains, locus YMR223W, strain ubp8, hits give low values 0.993 | S. cerevisiae deletion strains, locus YMR231W, strain pep5, hits give low values 0.973 | S. cerevisiae deletion strains, locus YMR263W, strain SAP30, hits give low values 1 | S. cerevisiae deletion strains, locus YMR307W, strain GAS1, hits give low values 0.942 | S. cerevisiae deletion strains, locus YNL067W, strain RPL9B, hits give low values 0.997 | S. cerevisiae deletion strains, locus YNL071W, strain lat1, hits give low values 0.986 | S. cerevisiae deletion strains, locus YNL128W, strain TEP1, hits give low values 1.01 | S. cerevisiae deletion strains, locus YNL153C, strain GIM3, hits give low values 1.02 | S. cerevisiae deletion strains, locus YNL175C, strain NOP13, hits give low values 0.992 | S. cerevisiae deletion strains, locus YNL183C, strain NPR1, hits give low values 0.974 | S. cerevisiae deletion strains, locus YNL197C, strain WHI3, hits give low values 0.987 | S. cerevisiae deletion strains, locus YNL209W, strain ssb2, hits give low values 0.997 | S. cerevisiae deletion strains, locus YNL224C, strain SQS1, hits give low values 1.02 | S. cerevisiae deletion strains, locus YNL233W, strain BNI4, hits give low values 0.994 | S. cerevisiae deletion strains, locus YNL248C, strain rpa49, hits give low values 0.955 | S. cerevisiae deletion strains, locus YNL250W, strain rad50, hits give low values 1 | S. cerevisiae deletion strains, locus YNL271C, strain bni1, hits give low values 0.995 | S. cerevisiae deletion strains, locus YNL298W, strain CLA4, hits give low values 0.992 | S. cerevisiae deletion strains, locus YNL307C, strain MCK1, hits give low values 0.999 | S. cerevisiae deletion strains, locus YNL322C, strain KRE1 (second series), hits give low values 0.973 | S. cerevisiae deletion strains, locus YNL322C, strain KRE1, hits give low values 0.996 and 1.02 | S. cerevisiae deletion strains, locus YNR049C, strain mso1, hits give low values 0.971 | S. cerevisiae deletion strains, locus YNR052C, strain pop2, hits give low values 0.988 | S. cerevisiae deletion strains, locus YOL012C, strain htz1 0.83 | S. cerevisiae deletion strains, locus YOL147C, strain pex11, hits give low values 0.999 | S. cerevisiae deletion strains, locus YOR001W, strain rrp6, hits give low values 0.934 | S. cerevisiae deletion strains, locus YOR061W, strain CKA2, hits give low values 1.02 | S. cerevisiae deletion strains, locus YOR069W, strain VPS5, hits give low values 1 | S. cerevisiae deletion strains, locus YOR070C, strain gyp1, hits give low values 0.987 | S. cerevisiae deletion strains, locus YOR080W, strain dia2, hits give low values 0.958 | S. cerevisiae deletion strains, locus YOR083W, strain WHI5 (second series), hits give low values 1.02 | S. cerevisiae deletion strains, locus YOR083W, strain WHI5, hits give low values 0.922 | S. cerevisiae deletion strains, locus YOR106W, strain vam3, hits give low values 0.899 | S. cerevisiae deletion strains, locus YOR136W, strain idh2, hits give low values 0.983 | S. cerevisiae deletion strains, locus YOR144C, strain elg1, hits give low values 1 | S. cerevisiae deletion strains, locus YOR184W, strain ser1, hits give low values 1.02 | S. cerevisiae deletion strains, locus YOR231W, strain MKK1, hits give low values 1.05 | S. cerevisiae deletion strains, locus YOR265W, strain rbl2, hits give low values 0.966 | S. cerevisiae deletion strains, locus YOR270C, strain vph1, hits give low values 0.977 | S. cerevisiae deletion strains, locus YOR290C, strain snf2, hits give low values 0.995 | S. cerevisiae deletion strains, locus YOR316C, strain cot1, hits give low values 0.996 | S. cerevisiae deletion strains, locus YPL051W, strain arl3, hits give low values 0.962 | S. cerevisiae deletion strains, locus YPL106C, strain sse1, hits give low values 1 | S. cerevisiae deletion strains, locus YPL240C, strain hsp82, hits give low values 0.983 | S. cerevisiae deletion strains, locus YPL241C, strain CIN2, hits give low values 1 and 1.01 | S. cerevisiae deletion strains, locus YPL256C, strain CLN2, hits give low values 1.07 | S. cerevisiae deletion strains, locus YPR119W, strain clb2, hits give low values 0.991 | S. cerevisiae deletion strains, locus YPR141C, strain kar3, hits give low values 1 | S. cerevisiae deletion strains, locus YPR163C, strain tif3, hits give low values 1 | S. cerevisiae deletion strains, locus YPR167C, strain met16, hits give low values 0.997 | S. cerevisiae deletion strains, strain wtn01, hits give low values 0.985 | S. cerevisiae strains, strain wild type, hits give low values 1.01
active: S. cerevisiae deletion strains, locus YPL078C, strain atp4, hits give low values 0.89
